This excerpt belongs to a sample that is enriched for hits.
HT1080 IDH1KD tx = toxicity to HT-1080 IDH1 knockdown cells (counter line) | HT-1080 IDH1 knockdown viability, ATP luminescence, 48 h | Potency, µM (doses to about 46.1 µM), without a hit: at the top dose activity, negative = toxicity, actives largely listed as cytotoxic | 360,000 tested, 2% active;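 also: potency is read from the fitted curve at half-maximal effect; 0% = DMSO wells and -100% = cell-free medium wells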
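HT-1080-IDH1KD cells (IDH1 knocked down), 750/well in RPMI with 5% FBS, treated with compound 48 h at 37 degrees C. Viability by CellTiter-Glo luminescence, normalised to DMSO and no-cell wells; concentration-response curves classed.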
12-LOX inh = ALOX12 (human) lipoxygenase inhibition; purified 12hLO, xylenol orange hydroperoxide absorbance; Potency, µM (doses to about 108 µM), for inactives: top-dose activity change, negative = inhibition, most hits filed as inhibitors; 580,000 tested, 1.1% active; also: potency is read from the fitted curve at half-maximal effect
Target sequence (P18054 whole entry, looked up): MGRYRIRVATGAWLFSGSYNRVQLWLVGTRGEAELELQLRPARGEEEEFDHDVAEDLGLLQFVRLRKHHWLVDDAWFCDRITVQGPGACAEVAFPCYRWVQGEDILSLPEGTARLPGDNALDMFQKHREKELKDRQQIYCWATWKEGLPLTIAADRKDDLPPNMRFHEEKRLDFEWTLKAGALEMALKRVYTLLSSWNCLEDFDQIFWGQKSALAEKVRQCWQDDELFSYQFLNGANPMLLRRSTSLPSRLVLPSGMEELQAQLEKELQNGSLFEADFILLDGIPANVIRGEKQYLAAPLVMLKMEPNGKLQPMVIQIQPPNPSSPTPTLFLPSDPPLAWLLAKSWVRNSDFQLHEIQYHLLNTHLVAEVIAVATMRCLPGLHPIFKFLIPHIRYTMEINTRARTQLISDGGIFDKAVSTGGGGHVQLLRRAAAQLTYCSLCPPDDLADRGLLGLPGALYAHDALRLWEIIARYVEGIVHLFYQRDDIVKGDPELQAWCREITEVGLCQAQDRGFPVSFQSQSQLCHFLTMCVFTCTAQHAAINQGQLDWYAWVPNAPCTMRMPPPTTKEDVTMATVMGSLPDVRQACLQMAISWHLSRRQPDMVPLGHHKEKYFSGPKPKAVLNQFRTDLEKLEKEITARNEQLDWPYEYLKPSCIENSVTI
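Hydroperoxide product was detected by ferrous iron/xylenol orange as the 573 to 405 nm absorbance ratio. Arachidonic acid at 40 uM (final) was turned over for 30 min at room temperature by 150 nM human 12hLO, pH 7.0 Hepes buffer, after 15 min compound preincubation.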
HT1080NT lethal = kills 2HG-producing HT-1080-NT fibrosarcoma cells; HT-1080-NT fibrosarcoma viability, CellTiter-Glo ATP luminescence, 48 h; Potency, µM (titrated, usually from 46.1 µM), for inactives: at the top dose activity, negative = less viability, actives largely listed as cytotoxic; 360,000 tested, 1.6% active;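 also: NT is the 2HG producing partner of a matched IDH1 knockdown line; potency is read from the fitted curve at half-maximal effect; 0% = DMSO-treated cells and -100% = media-only wells without cells; nearly all actives have a fitted effect of over 55% in size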
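HT-1080-NT fibrosarcoma cells (2HG-overproducing), 750 cells/well in RPMI with 5% FBS, dosed after 2 h and incubated 48 h at 37C. CellTiter-Glo luminescence normalized to DMSO and no-cell wells; concentration-response curves fitted and classed.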
DT40 TDP1 CPT = DT40-hTDP1 cell growth loss with CPT. chicken DT40 Tdp1-/-;hTDP1 cells + 20 nM CPT, ATP luminescence, 48 h. Potency, µM (titrated, usually from 46.2 µM), for the others: top-dose activity change, negative = growth inhibition, most hits filed as inhibitors. 420,000 tested, 12% active; also: potency is read from the fitted curve at half-maximal effect; nearly all actives have a fitted effect of over 55% in size
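Chicken DT40 Tdp1-/- cells complemented with human TDP1, 400 cells/well, exposed to compounds plus 20 nM camptothecin for at least 48 h at 37 C; viability read as ATP content by CellTiter-Glo luminescence.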
IL-1B inflam inh = blocks inflammasome-driven IL-1 beta release; THP-1 LPS/ATP IL-1B secretion, AlphaLISA, 16 h; stronger effect = lower value; activity change, % at 57.5 µM; 360,000 tested, 4.7% active; AID 743279; in the data active = activity change below about -50%; inconclusive = mostly about -30% to -49%
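THP-1 cells pretreated 1 hr with compounds (up to 57.5 uM final), then stimulated with LPS (250 ng/mL final) plus ATP (1.25 mM final); secreted IL-1B measured by AlphaLISA after 16 hr, decreased signal indicating inhibition.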
DT40 TDP1 no CPT = qHTS for Inhibitors of human tyrosyl-DNA phosphodiesterase 1 (TDP1): qHTS in cells in absence of CPT; DT40 Tdp1-/- hTDP1 cells, no CPT, ATP luminescence, 48 h; Potency, µM (doses to about 46.2 µM), for the others: top-dose activity change, negative = growth inhibition, usual class: inhibitors; 420,000 tested, 15% active; AID 686978, 2013; also: potency is read from the fitted curve at half-maximal effect; nearly all actives have a fitted effect of over 55% in size
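Growth kinetics read by CellTiter-Glo luminescence after ≥48 hr at 37 °C. Cells: DT40 Tdp1-/- stably carrying human TDP1, 400 per well, compound exposure in the absence of CPT (DMSO vehicle).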
* hit, by the source's call; i = inactive; ? = inconclusive; . = not tested or not shown; ! = not confirmed by another sample. Unless noted, calls follow the shape of the dose curve; as a rule, active = well fitted curve in the direction sought with a large enough effect; inconclusive = small, poorly fitted or top-dose-only effect, or another doubt; inactive = no such curve, though single readings can be large; an effect the other way counts as inactive or inconclusive. Unless noted, % is scaled to controls: 0 for no effect and ±100 for the full control effect.

SMILES	HT1080 IDH1KD tx	12-LOX inh	HT1080NT lethal	DT40 TDP1 CPT	IL-1B inflam inh	DT40 TDP1 no CPT
COC(=O)c1ccc(/C=N/Nc2nc(C)c(C)s2)cc1	1%	0%	0%	-26%	.	?
O=C(Nc1cccc(S(=O)(=O)Nc2ccccc2F)c1)c1ccc2ccccc2n1	-9%	?	-3%	?	-51*	23µM*
Cc1cccc(C)c1NC(=O)CCCSc1nnc(-c2ccc(Cl)cc2)n1-c1ccccc1	?	-12%	-6%	23µM*	i	16µM*
COc1c(-c2ccc(O)cc2)oc2cc(O)cc(O)c2c1=O	-2%	-22%	0%	?	58	?
CCOC(=O)C(C)Oc1cccc2c(=O)n(CC(=O)NCc3ccco3)ccc12 (configuration not stated)	1.6µM*	.	?	1.6µM*	-54*	2.1µM*
COc1ccc2c(c1)c1c(c(=O)n(-c3ccccc3C)c(=O)n1Cc1cccc(C(F)(F)F)c1)n2C	.	-12%	.	3.7µM*	.	3.7µM*
COc1ccc(C(=O)c2ccccc2C)cc1	.	0%	.	.	.	.
O=C(Cc1ccc(Cl)cc1)Oc1cccc2cccnc12	-1%	.	3%	0.29µM*	-100*	0.82µM*
O=C1NC2(CCCN(C(=O)c3ccc4c(c3)OCO4)C2)COc2ccccc21 (configuration not stated)	.	36%	.	.	.	.
CC(C)CN(C(=O)COC(=O)CCc1nc2ccccc2s1)c1c(N)n(Cc2ccccc2)c(=O)[nH]c1=O	8%	-7%	5%	16µM*	-7	?
Cc1ccc(/C=C(/CC(=O)O)c2nc3ccccc3o2)s1	.	-22%	.	.	.	.
COc1cccc(C(=O)N2CCCC(c3nn(-c4ccc(F)cc4)c(=O)[nH]3)C2)c1 (configuration not stated)	.	3%	.	.	.	.
O=[N+]([O-])c1ccc(-c2ccc(/C=N/c3c(-c4ccco4)nc4ccccn34)o2)cc1	?	-28%	?	21µM*	13	7.3µM*
CCNC(=S)N/N=C(\C)c1cccc(OC)c1	0%	?	-1%	2%	5	11%
CCc1ccccc1NC(=O)N1CC(C)Sc2ccccc21 (configuration not stated)	.	-4%	.	21µM*	.	?
O=C(O)CC(C(=O)O)c1ccc(Cl)cc1 (configuration not stated)	.	58%	.	.	.	.
O=C(NCCn1cc(SCc2ccccc2)c2ccccc21)c1ccccc1F	-19%	11%	-24%	21µM*	-27	?
CCCN1CCN(CCNC(=O)Nc2ccc(OC)c(OC)c2)CC1	.	-14%	.	?	.	1%
CN(C)CCN1C(=O)C(O)=C(C(=O)c2cc3ccccc3o2)C1c1ccc(OCc2ccccc2)cc1 (configuration not stated)	.	25µM*	.	.	.	.
COc1ccccc1CNC(=O)CCS(=O)(=O)c1ccc2c(c1)CC(C)N2C(=O)C1CC1 (configuration not stated)	5%	13%	6%	21µM*	-11	23µM*
COCc1noc([C@@H]2CN(Cc3cn(C)c4ccc(OC)cc34)C[C@H]2C(N)=O)n1	.	28%	.	.	.	.
Cc1cc(C)c2c(CN3CCN(Cc4ccc5c(c4)OCO5)CC3)cc(=O)oc2c1	-2%	?	-4%	?	-3	16µM*
COc1ccc(NC(=S)Nc2ccccc2)c(OC)c1	-1%	-7%	1%	?	-18	-23%
CN(C)c1ccc(Nc2ncnc3ccc(Br)cc23)cc1	-6%	-11%	-4%	?	-10	?
CCOC(=O)C1=C(C)OC(N)=C(C#N)C1c1cccc(C)c1 (configuration not stated)	2%	?	2%	0%	5	-1%
SMILES	HT1080 IDH1KD tx	12-LOX inh	HT1080NT lethal	DT40 TDP1 CPT	IL-1B inflam inh	DT40 TDP1 no CPT
COc1ccc(CNC(=S)Nc2ccccc2)cc1	15%	0%	4%	19%	13	-6%
COc1ccccc1CCNCc1ccc(OC)c(OCc2ccccc2)c1	?	?	?	-92%	-99*	13µM*
CC(=O)OCC(=O)C1(O)CCC2C3CC(C)C4=CC(=O)C=CC4(C)C3(F)C(O)CC21C (configuration not stated)	?	2%	15%	-11%	.	-17%
CN(CCO)C(=O)c1cn(C2CCN(Cc3cccc(C(F)(F)F)c3)CC2)nn1	.	7%	.	9%	.	-18%
COc1ccc(C(=O)N2CCN(c3cc(-c4ccccc4)[nH]n3)CC2)c(OC)c1	.	13%	.	.	.	.
Cc1ccc(NC(=O)CCc2c(C)nc3cc(-c4ccccc4)nn3c2C)cc1F	.	-29%	.	?	.	?
O=C(N/N=C(\Cc1ncc[nH]1)c1ccccc1)c1cccnc1	?	4%	?	4.6µM*	101	4.6µM*

Bioassay records (PubChem)
